Screening data as filed in PubChem BioAssay.
This is a sample that favours compounds with a hit; in the whole collection about 17% have one here.
TDP1 cell CPT: DT40-hTDP1 cell growth loss with CPT; actives 12% (n = 420,000); AID 686979; chicken DT40 Tdp1-/-;hTDP1 cells + 20 nM CPT, ATP luminescence, 48 h; Potency, µM (highest dose often 46.2 µM), without a hit: at the top dose activity change, negative = growth inhibition, usual class: inhibitors; note: % is set by controls: 0 for no effect and ±100 for the full control effect; nearly all actives have a fitted effect of over 55% in size
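Cell growth measured by CellTiter-Glo luminescence after a minimum 48 h, 37 C compound exposure with 20 nM CPT in Tdp1-knockout DT40 cells stably expressing hTDP1, seeded 400/well; qHTS titration format.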
ATXN2 expr inh: reduces ATXN2 reporter expression in HEK-293 cells; AID 1745845; Potency, µM (series often up to 57 µM), inactives show at the highest dose activity change, negative = inhibition, most hits filed as inhibitors; actives 0.72% (n = 360,000); HEK-293 ATXN2-luciferase reporter, luminescence, 24 h; note: % is set by controls: 0 for no effect and ±100 for the full control effect; nearly all actives have a fitted effect of over 55% in size
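ATXN2-luciferase reporter cells (luciferase flanked by upstream and downstream ATXN2 gene portions) were treated 24 h at 37 °C with compounds at up to 57 uM. SteadyGlo luminescence gave expression; GF-AFC fluorescence gave viability.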
HepG2 tox: HepG2 cytotoxicity, counter-screen for TGF-b inhibitors | HepG2 CAGA-GFP viability, ATP luminescence, 18 h | Potency, µM (doses to about 46.1 µM), for the others: top-dose activity change, negative = cytotoxicity, hits mostly cytotoxic | actives 0.76% (n = 410,000)
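HepG2 CAGA-GFP cells (1000/well, DMEM with 1% FBS) received compound, then TGF-beta at 500 pg/mL final, and were incubated 18 hours at 37 degrees C. Viability was read by CellTiter-Glo luminescence. Media-only wells were set as complete cell-killing and DMSO as no toxicity.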
ATXN viability: cell viability loss in ATXN counter-screen. S2 cells (HEK-293 line with an ATXN2-luciferase reporter) viability, CellTiter-Fluor protease fluorescence, 24 h. Potency, µM (titrated, usually from 56.7 µM), hits mostly cytotoxic. actives 0.49% (n = 400,000); note: nearly all actives have a fitted effect of over 40% in size
TDP1 cell noCPT: qHTS for Inhibitors of human tyrosyl-DNA phosphodiesterase 1 (TDP1): qHTS in cells in absence of CPT; DT40 Tdp1-/- hTDP1 cells, no CPT, ATP luminescence, 48 h; Potency, µM (doses to about 46.2 µM), for inactives: at the top dose activity change, negative = growth inhibition, actives largely listed as inhibitors; actives 15% (n = 420,000); AID 686978, 2013; note: % is set by controls: 0 for no effect and ±100 for the full control effect; nearly all actives have a fitted effect of over 55% in size
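Camptothecin absent (DMSO only). Human TDP1-complemented DT40 knockout cells, 400 cells/well, 37 °C for minimum 48 hr; ATP measured via CellTiter-Glo, 30 min dark incubation, luminescence.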
TGFb inhibitor: TGF-b pathway inhibition; actives 1.2% (n = 410,000); HepG2 CAGA-GFP TGF-b/SMAD3 reporter, GFP fluorescence, 18 h; TGF-beta stimulated, 500 pg/mL final; Potency, µM (doses to about 46.1 µM), inactives show at the highest dose activity, negative = inhibition, usual class: inhibitors; note: % is set by controls: 0 for no effect and ±100 for the full control effect; nearly all actives have a fitted effect of over 65% in size
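HEPG2 CAGA-GFP reporter cells (1000/well, DMEM with 1% FBS) received compounds, then recombinant TGF-beta at 500 pg/mL final for 18 hours at 37 degrees C. Per-cell GFP summed per well was normalised to unstimulated and stimulated DMSO controls before curve fitting.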
* marks the source's active call; other numbers are inactive results; i = inactive; ? = inconclusive; . = no result given. Calls come from the whole dose curve; as a rule, active = well fitted curve in the direction sought with a large enough effect; inconclusive = small, poorly fitted or top-dose-only effect, or another doubt; inactive = no such curve, though single readings can be large; an effect the other way counts as inactive or inconclusive. Potency is the fitted concentration of half-maximal effect.

SMILES	TDP1 cell CPT	ATXN2 expr inh	HepG2 tox	ATXN viability	TDP1 cell noCPT	TGFb inhibitor
COc1ccc(C)cc1NC(=O)/C=C/c1ccc(OC)c(S(=O)(=O)N2CCOCC2)c1	-25%	?	-18%	i	-1%	-14%
COCCn1c(=O)c(-c2cccs2)nc2cnc(N3CCOCC3)nc21	-1%	.	.	.	29%	.
CCO[C@H]1OC(C(=O)N2CCN(Cc3ccccc3)CC2)=C[C@@H](C2CCCCC2)[C@@H]1CCCO	9.2µM*	?	-21%	?	9.2µM*	?
Cc1ccc(C(=O)N2CCN(c3ccccc3Cl)CC2)cc1[N+](=O)[O-]	29µM*	-20%	-11%	i	?	2%
COc1ccc(OC)c(-c2csc(NC(=O)CSc3nnnn3C)n2)c1	-4%	-3%	1%	i	-1%	8%
CC(C)Cc1nnc(NC(=O)CCS(=O)(=O)c2ccc(Cl)cc2)s1	21µM*	3%	-2%	i	?	-21%
CCn1c(C)nc2cc(S(=O)(=O)C(F)F)ccc21	-9%	35%	-3%	i	-1%	8%
Nc1nc(N)c(Br)c(Nc2ccc(Cl)c(Cl)c2)n1	?	0%	-36%	i	?	-18%
CCOc1ccc(C(=O)NCC(=O)NCC(c2cccs2)N2CCOCC2)cc1 (centres undefined)	0%	13%	-3%	i	-24%	17%
CCCCCCCCCCn1ccc(=N)cc1	0.0058µM*	?	-49%	i	0.018µM*	?
CCOc1ccc(NC(=O)CSc2cn(CC(=O)N3CCOCC3)c3ccccc23)cc1	?	.	2%	.	-29%	-2%
O=C(Cn1ncn2cccc2c1=O)N1CCCCC1	5%	2%	16%	i	0%	0%
CCOc1ccc(C2CC(=O)c3c([nH]c(C(=O)OCCOc4ccccc4)c3C)C2)cc1 (centres undefined)	13µM*	-1%	-25%	i	15µM*	-16%
Cc1ccc(NC(=O)c2ccc3c(c2)C(=O)N(CC2CCCO2)C3=O)cc1C (centres undefined)	0%	9%	5%	i	-27%	-4%
COc1cccc(OCc2cc(C3Nc4ccccc4C(=O)N3c3ccccc3)ccc2OC)c1 (centres undefined)	10µM*	.	-2%	.	13µM*	4%
CCCCc1cc(=O)oc2cc(OCC(=O)NCCN3CCOCC3)c(Cl)cc12	13µM*	-22%	-3%	i	18µM*	-13%
CC(=O)OC1CCC2(C)C(CCC3C2CC(=NO)C2(C)C(C(C)OC(C)=O)CCC32)C1 (centres undefined)	15µM*	-3%	-1%	i	18µM*	7%
CCc1ccc(N(CC(=O)NC2CCCC2)C(=O)CCC(=O)Nc2cc(C)on2)cc1	?	0%	4%	i	?	-3%
CCCOc1ccc(CNC(=O)C2CCN(C(=O)N3CCOc4ccccc43)CC2)cc1	21µM*	-7%	-20%	i	?	-13%
O=c1c2ccccc2sn1-c1ccc(F)cc1	3.3µM*	-12%	-92%	?	3.7µM*	10µM*
